The results in this text go back to PubChem BioAssay (NCI).

This is part of a sample that, as a whole, favours compounds with a hit. Of some 83,000 tested, about 20% had one in any assay.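 Method: cells in 96-well plates; compound added at one concentration; 48 h incubation; percent growth measured; values under 10 scored active.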 Activity calls are given as the source filed them.

This assay has as its system KM12 colon. The assay can be described thus: NCI-60 one-dose screen, 48 h (100 = growth as untreated, 0 = no growth, -100 = all killed). As to conditions: 10 µM.
For `CC(C)(C)c1ccc(S(=O)(=O)Oc2ccc(NC(=O)C3CCCCC3)cc2)cc1`, the growth is 31.7% (inactive). The value for `OCCn1cccn1` was 102% (inactive); that for `O=C(/C=C/C=C/c1c(C2CC2)nc2ccccc2c1-c1ccc(F)cc1)c1cccs1` was 9.97% (active). The value for `NS(=O)(=O)c1ccc(N2N=C(c3ccccc3)CCC2=O)cc1` was 188% (inactive); that for `COc1cc(C2C(C#N)=C(N)Oc3cc(O)ccc32)cc(OC)c1OC` (stereo not given) was 15.8% (inactive).

`CC(C)N(CCOc1ccc(-c2nc3sccn3c2-c2ccnc(S(C)(=O)=O)n2)cc1)C(C)C`: the growth is 90.4% (inactive). The value for `CCCCCCCCCCCCCCCCCC[n+]1ccc2c(C)c3c(c(C)c2c1)c1cc(O)ccc1n3CC` was 10.8% (inactive); that for `CC(C)c1cc(N=O)cc(C(C)C)c1O` was 111% (inactive); that for `NS(=O)(=O)Oc1ccc2c(ccn2C(=O)C23CC4CC(CC(C4)C2)C3)c1` was 107% (inactive). Take `COc1cc(-c2nn(-c3cccc(NC(=O)NCCNC(=O)c4ccccc4)c3)cc2-c2ccncc2)ccc1Cl`: the growth is 12.2% (inactive). On to `CCOC(=O)N/N=C/c1ccc(OC)c(OC)c1`, for which the growth is 117% (inactive).

Consider `CC(C)Cc1ccc([C@H](C)C(=O)O)cc1`, for which the growth was 108% (inactive). For `CCc1ccc(C2=NN(c3ccc(S(C)(=O)=O)cc3)C(=O)CC2)cc1` the value was 17.3% (inactive); for `CN1CCc2c(sc3nc4n(-c5ccc(Cl)cc5)c(=O)[nH]n4c(=O)c23)C1`, 100% (inactive). For `CC(C)(C)OC(=O)N1CCc2c(sc3ncnc(N/N=C/c4cccc5ccccc45)c23)C1` the value was 23.4% (inactive).

Consider `COc1ccccc1-n1c(-c2csc(NC(C)=O)n2)n[nH]c1=S`, for which the growth was 104% (inactive). The value for `CCCCC1(O)CCCCC1` was 96.8% (inactive); that for `CNS(=O)(=O)Oc1ccc(-c2sc3cc(OS(=O)(=O)NC)ccc3c2C(=O)c2ccc(OCCN3CCCCC3)cc2)cc1` was 80.2% (inactive); that for `CCOC(=O)C1C(C(=O)OCC)C2C(=O)C3C(C(=O)OCC)C(C(=O)OCC)C3C(=O)C12` (stereo not given) was 109% (inactive). The value for `C[C@]12CC[C@@H]3c4ccc(O)cc4CC[C@H]3[C@@H]1CC[C@@H]2NS(=O)(=O)c1ccc(C(F)(F)F)cc1` was 47.5% (inactive); that for `COc1cc2cc(Oc3ccc(NC(=O)Nc4ccc(Cl)c(Cl)c4)cc3)c(C)nc2cc1OC` was 13.9% (inactive); that for `Cc1c(C(N)=O)sc2c1c(=O)n(Cc1ccccc1)c1nnc(-c3ccc(Br)cc3)n21` was 25.6% (inactive). For `O=C(NCCCNS(=O)(=O)c1ccc(Cl)cc1)Nc1ccc(-n2cc(-c3ccncc3)c(-c3ccc(Cl)c(O)c3)n2)cc1` the value was 28.6% (inactive).

In the case of `CNC(=O)c1cc(Oc2ccc3c(c2)sc2nc(-c4ccc(N)cc4)cn23)ccn1`, the growth is 20.7% (inactive). For `O=C1CSC(=S)N1/N=C/c1ccc(Cl)s1` the value was 97.5% (inactive); for `COc1ccc(-c2cc(-c3ccc(Cl)cc3)nc(SCCCC(=O)NO)n2)cc1`, 18% (inactive); for `COc1ccc(-c2nn(-c3cccc(Cl)c3)cc2-c2cc(-c3ccccc3)nc(N)n2)cc1`, 31.8% (inactive). For `O=[N+]([O-])c1cccc(/C=N/NC(=S)NC23CC4CC(CC(C4)C2)C3)c1` the value was 95.2% (inactive); for `O=C1c2c(c3c4ccccc4n(CCCCCCN4CCOCC4)c3c3[nH]c4ccccc4c23)C(=O)N1O`, 78% (inactive). For `Nc1cc(-c2ccncc2)c[nH]c1=O` the value was 104% (inactive); for `COc1cc(-c2nn(-c3ccc(NC(=O)NCCCNC(=O)c4ccccc4)cc3)cc2-c2ccncc2)ccc1Cl`, 20% (inactive); for `C=CCn1c(SCC(=O)Nc2ccc(C(=O)/C=C/c3cc(OC)c(OC)c(OC)c3)cc2)nnc1-c1cc(-c2ccc(Cl)cc2)nc2ccccc12`, 85.8% (inactive).

For the molecule `CCCCCOC(=O)Nc1nc(=O)n(C2O[C@H](C)[C@@H](O)[C@H]2O)cc1F` (stereo not given in full), the growth was 103% (inactive). For the molecule `COc1ccc2c(c1)OC(N)=C(C#N)C2c1cc(OC)c(OC)c(OC)c1` (stereo not given), the growth is -10.3% (active). `CC(C)(C)OC(=O)N1CCc2c(sc3ncnc(N/N=C/c4ccccc4Br)c23)C1`: the growth is 92.1% (inactive).

For `Cc1cc(CCNC=O)c(C)c2c1sc1ccccc12`, the growth was 103% (inactive).

As for `Nc1ccn(Cc2nnc(CCC(=O)c3nc4ccccc4[nH]3)o2)c(=O)n1`, the growth is 84.4% (inactive). The value for `CNC(=O)c1cc(Oc2ccc3c(c2)sc2nc(-c4ccc(NC(=O)Nc5ccc(Cl)c(C(F)(F)F)c5)cc4)cn23)ccn1` was 83.5% (inactive).

For `COc1ccc(/C=C/C(=O)C(=O)/C=C/c2ccc(OC)c(OC)c2)cc1OC`, the growth was -4.31% (active).

As to `COc1ccc(C(c2ccc(OCCN(C)C)cc2)c2cc3ccccc3c3ccccc23)cc1` (stereo not given), the growth is 19.3% (inactive).
